{"source": "PubChem BioAssay (EPA / NIEHS)", "note": "“And” between values parts separate entries of the source, which are not always exact repeats. Equal values may be shown once. Inconclusive results are not listed. The source made the active and inactive calls. Rule for the calls: active = hit-call score of the fitted dose curve at least 0.9, where 1 is the maximum; inconclusive = response in the unintended direction; inactive = score below 0.9.", "data": [{"molecular_target": "Cellular tumor antigen p53 (Homo sapiens) (UniProt P04637)", "sequence (P04637 whole entry, looked up, the tested form may be a part)": "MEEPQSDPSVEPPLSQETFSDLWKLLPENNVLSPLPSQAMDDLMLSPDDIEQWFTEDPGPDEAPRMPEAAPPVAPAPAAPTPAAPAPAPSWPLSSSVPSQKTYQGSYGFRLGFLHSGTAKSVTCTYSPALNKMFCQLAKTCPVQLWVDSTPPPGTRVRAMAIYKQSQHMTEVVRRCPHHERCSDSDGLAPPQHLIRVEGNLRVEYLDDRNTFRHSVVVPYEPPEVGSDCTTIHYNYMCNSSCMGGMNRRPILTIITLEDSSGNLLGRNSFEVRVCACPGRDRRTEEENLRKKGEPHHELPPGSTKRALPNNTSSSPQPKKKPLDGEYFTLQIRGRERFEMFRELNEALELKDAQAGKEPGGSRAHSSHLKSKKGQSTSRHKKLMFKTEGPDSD", "experiment": "TOX21_p53_BLA_p4_ratio: Tox21 HCT-116 p53 Agonism Beta-lactamase Assay, Ratio, Phase 4 (AID 2283601)", "text": "TOX21_p53_BLA_p4 is a cell-based, single-readout assay that uses HCT116, a human intestinal cell line, […] in a 1536-well plate.TOX21_p53_BLA_p4_ratio is an assay readout measuring reporter gene via receptor activity and designed using inducible reporter (beta lactamase induction) detected with GAL4 b-lactamase reporter gene. The signal is derived from the ratio of cleaved (ch2) to uncleaved (ch1)reporter gene substrate used as the measure of target activity.Data from the assay component TOX21_p53_BLA_p4_ratio was analyzed into 1 assay endpoint. This assay endpoint, TOX21_p53_BLA_p4_ratio, was analyzed in the positive analysis fitting direction relative to DMSO as the negative control and baseline of activity. Using a type of inducible reporter, gain-of-signal activity can be used to understand changes in the reporter gene as they relate to the gene TP53. Furthermore, this assay endpoint can be referred to as a primary readout, because this assay has produced multiple assay endpoints where this ratio serves a reporter gene function to understand target activity. To generalize the intended target to other relatable targets, this assay endpoint is annotated to the DNA binding intended target family, where the subfamily is tumor suppressor.\nThawing Method: Place 14 mL of pre-warmed thaw medium into a 15 mL of conical tub. Remove the vial of cells to be thawed from liquid nitrogen and thaw rapidly by placing at 37C in a water bath with gentle agitation for 1-2 minutes. Decontaminate the vial by wiping with 70% ethanol before opening in a biological safety cabinet. Transfer the vial contents drop-wise into 14 mL of thaw medium in a sterile 15-mL conical tub. Centrifuge cells at 900 rpm for 4 minutes and resuspend in thaw medium. Transfer contents to the T75 tissue culture flask containing Thaw Medium and place flask in a humidified 37C/5% CO2 incubator. Switch to growth medium at first passage.Propagation Method: Aspirate medium, rinse once in DPBS, add 0.25% Trypsin/EDTA and swirl to coat the cell evenly. Add an equal volume of Growth Medium to inactivate Trypsin after 2-3 minutes incubation at 37C. Centrifuge cells at 900 rpm for 4 minutes and resuspend in growth medium. Cell should be passage or fed at least twice a week.Assay Protocol: Harvest cells from culture in growth medium and resuspend in assay medium. 2.2 Dispense 4000 cells/5 uL/well into 1536-well black/clear bottom plates using a Multidrop dispenser. After the cells were incubated at 37C for 5 hours, 23 nL of compounds dissolved in DMSO were transferred to the assay plate by a PinTool resulting in a 217-fold dilution. Incubate the plates for 16 hours at 37C, 5% CO2. Add 1 uL of 6X LiveBLAzer FRET B/G (CCF4-AM) Substrate Mixture to each well using a BioRAPTR dispenser and incubate the plates at room temperature for 2 hours. Measure fluorescence intensity at 460 and 530 nm emission and 405 nm excitation by an Envision detector. Data is expressed as the ratio of 460nm/530nm emissions. Add 4 uL of Cell-titer Glo to each well using BioRAPTR and incubate the plates at room temperature for 2 hours. Measure fluorescence intensity by a VewLux plate reader.", "values": [{"molecule": "CCN1CCCC1CNC(=O)c1cc(S(=O)(=O)CC)ccc1OC", "note": "(stereo not given)", "outcome": "inactive"}, {"molecule": "C#C[C@]1(OC(C)=O)CC[C@H]2[C@@H]3CCC4=C/C(=N/O)CC[C@@H]4[C@H]3CC[C@@]21CC", "AC50": "39.5 µM (active)"}, {"molecule": "CC(C)NCC(O)c1ccc(NS(C)(=O)=O)cc1", "note": "(stereo not given)", "outcome": "inactive"}, {"molecule": "Cc1ccccc1OCC(O)CO", "note": "(stereo not given)", "outcome": "inactive"}, {"molecule": "H-RKDVY-OH", "outcome": "inactive"}, {"molecule": "C[Si](C)(C)O[Si](C)(C)O[Si](C)(C)C", "outcome": "inactive"}, {"molecule": "COC(=O)/C=C\\C(=O)OC", "outcome": "inactive"}, {"molecule": "COc1cc2c(cc1OC)-c1cc(=Nc3c(C)cc(C)cc3C)n(C)c(=O)n1CC2", "AC50": "36.6 µM (active)"}, {"molecule": "CCCCCCCCCCCCCCCCN", "outcome": "inactive"}, {"molecule": "CCCCOC(=O)COc1ccc(Cl)cc1Cl", "outcome": "inactive"}, {"molecule": "O=C=Nc1ccc(Cc2ccc(N=C=O)cc2)cc1", "outcome": "inactive"}, {"molecule": "Cc1cccn2c(=O)c(-c3nnn[nH]3)cnc12", "outcome": "inactive"}, {"molecule": "COCCOCCOCCOCCO", "outcome": "inactive"}, {"molecule": "OC(CN1CCCCC1)c1cc(-c2ccccc2)on1", "note": "(stereo not given)", "outcome": "inactive"}, {"molecule": "CCC(=O)O[C@H]1CC[C@H]2[C@@H]3CCc4cc(O)ccc4[C@H]3CC[C@]12C", "outcome": "inactive"}, {"molecule": "CC(C)(C)OC(=O)c1ccccc1C(=O)O", "outcome": "inactive"}, {"molecule": "CCN(CC)CCNC(=O)COc1ccc(Cl)cc1", "outcome": "inactive"}, {"molecule": "Cc1cccc(Br)c1", "outcome": "inactive"}, {"molecule": "Cc1c(-c2ccccc2)oc2c(C(=O)OCCN3CCCCC3)cccc2c1=O", "outcome": "inactive"}, {"molecule": "C#C[C@]1(O)CC[C@H]2[C@@H]3[C@H](C)CC4=C(CCC(=O)C4)[C@H]3CC[C@@]21C", "outcome": "inactive"}, {"molecule": "CCCCOC(=O)/C=C\\C(=O)OCCCC", "outcome": "inactive"}, {"molecule": "Cc1cc(C)c(NC(=O)C[C@H](CC(=O)O)c2cccc3ccccc23)c(C(=O)N2CCC3(CCCC3)CC2)c1", "outcome": "inactive"}, {"molecule": "O=C[C@H](O)[C@@H](O)[C@H](O)[C@H](O)CO", "outcome": "inactive"}, {"molecule": "CC1CCCO1", "note": "(stereo not given)", "outcome": "inactive"}, {"molecule": "O=[N+]([O-])c1cc[n+]([O-])cc1", "outcome": "inactive"}, {"molecule": "CC(C)(S)C(=O)N[C@@H](CS)C(=O)O", "outcome": "inactive"}, {"molecule": "OCCN1CCN(CC/C=C2/c3ccccc3Sc3ccc(C(F)(F)F)cc32)CC1", "outcome": "inactive"}, {"molecule": "CSc1ccc(C(=O)c2[nH]c(=O)[nH]c2C)cc1", "outcome": "inactive"}, {"molecule": "CO[C@H](C(=O)[C@@H](O)[C@@H](C)O)C1Cc2cc3cc(O[C@H]4C[C@@H](O[C@H]5C[C@@H](O)[C@H](O)[C@@H](C)O5)[C@@H](O)[C@@H](C)O4)c(C)c(O)c3c(O)c2C(=O)[C@H]1O[C@H]1C[C@@H](O[C@H]2C[C@@H](O[C@H]3C[C@](C)(O)[C@H](O)[C@@H](C)O3)[C@H](O)[C@@H](C)O2)[C@H](O)[C@@H](C)O1", "note": "(stereo not given in full)", "AC50": "45.6 nM (active) and 49.7 nM (active)"}, {"molecule": "CCOC(=O)COc1ccc2c(C)c(CCN(CC)CC)c(=O)oc2c1Cl", "outcome": "inactive"}, {"molecule": "CCN(CC)C(=O)c1cccnc1", "outcome": "inactive"}, {"molecule": "CCc1cnc(C(=O)O)c(C(=O)O)c1", "outcome": "inactive"}, {"molecule": "COc1cc(/C=C/C(=O)O[C@H]2CC[C@]34C[C@]35CC[C@]3(C)[C@@H]([C@H](C)CCC=C(C)C)CC[C@@]3(C)[C@@H]5CC[C@H]4C2(C)C)ccc1O", "AC50": "6.07 µM (active)"}, {"molecule": "O=C(NCC(O)CO)c1c(I)c(C(=O)NCC(O)CO)c(I)c(N(CCO)C(=O)CO)c1I", "note": "(stereo not given)", "outcome": "inactive"}, {"molecule": "Oc1ccccc1C=NCc1ccccc1", "outcome": "inactive"}, {"molecule": "O=Cc1ccc([N+](=O)[O-])cc1", "outcome": "inactive"}, {"molecule": "CCc1cc(S(=O)(=O)O)c2cc(C(C)C)cccc1-2", "outcome": "inactive"}, {"molecule": "COc1ccc(CNCC(O)COc2ccc3[nH]c(=O)ccc3c2)cc1OC", "note": "(stereo not given)", "outcome": "inactive"}, {"molecule": "CC1Cc2ccccc2N1NC(=O)c1ccc(Cl)c(S(N)(=O)=O)c1", "note": "(stereo not given)", "outcome": "inactive"}, {"molecule": "CC(N)C12CC3CC(CC(C3)C1)C2", "note": "(stereo not given)", "outcome": "inactive"}]}]}
